Measured values from PubChem BioAssay (NCI).
This is part of a sample that, as a whole, favours compounds with a hit. Of some 83,000 tested, about 20% had one in any assay.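 Assay: single dose, 48 h. Readout: percent growth (0 = no net growth; negative = cell death). Active: <10.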 Active and inactive are the calls of the source.

Key:
Assay in all cases: NCI-60 one-dose screen, 48 h (100 = growth as untreated, 0 = no growth, -100 = all killed)
Conditions in all cases: 10 µM unless noted
[1] = test system: SK-MEL-2 melanoma
[2] = test system: EKVX NSCLC
[3] = test system: SN12C renal
[4] = test system: UO-31 renal
[5] = test system: TK-10 renal
[6] = test system: ACHN renal
[7] = test system: CAKI-1 renal
[8] = test system: A498 renal
[9] = test system: CCRF-CEM leukemia
[10] = test system: MOLT-4 leukemia
[11] = test system: SR leukemia
[12] = test system: RPMI-8226 leukemia
[13] = test system: OVCAR-8 ovarian
[14] = test system: OVCAR-5 ovarian
[15] = test system: OVCAR-4 ovarian
[16] = test system: SK-OV-3 ovarian
[17] = test system: IGROV1 ovarian
[18] = test system: OVCAR-3 ovarian
[19] = test system: HS 578T breast
[20] = test system: NCI/ADR-RES ovarian

Measured: growth

O=c1ccc(=O)n(-c2nc(-c3ccc([N+](=O)[O-])cc3)cs2)[nH]1
inactive: [1] 108% | [2] 101% | [3] 101% | [4] 82.4% | [5] 107% | [6] 102% | [7] 101% | [8] 87.9% | [9] 99.4% | [10] 86.5% | [11] 94.5% | [12] 95.3% | [13] 102% | [14] 102% | [15] 101% | [16] 107% | [17] 99.3% | [18] 102% | [19] 98.8% | [20] 104%

C=C1C(=O)O[C@H]2[C@H]1CC/C(COC(=O)CSCSCC(=O)OC/C1=C/CC[C@@]3(C)O[C@H]3[C@H]3OC(=O)C(=C)[C@@H]3CC1)=C\CC[C@@]1(C)O[C@@H]21
active: [3] 5.07% | [4] -0.857% | [6] 7.98% | [9] -35% | [10] -15.3% | [11] -16.4% | [12] -31.2% | [13] 5.96% | [17] 0.96% | [18] -21.4%
inactive: [1] 59% | [2] 15.9% | [5] 15.3% | [7] 15.9% | [8] 83.6% | [14] 30.1% | [15] 50.5% | [16] 104% | [19] 23.1% | [20] 62.4%

CN(C)c1ccc(-c2nc(-c3ccccc3)c(-c3ccccc3)[nH]2)cc1
inactive: [1] 83.9% | [2] 61.1% | [3] 92.9% | [4] 84.8% | [5] 99.6% | [6] 94% | [7] 84.6% | [8] 82.4% | [9] 90% | [10] 83.4% | [11] 88.2% | [12] 90% | [13] 96.9% | [14] 122% | [15] 94% | [16] 83.1% | [17] 91.6% | [18] 114% | [19] 103% | [20] 95%

O=c1nc(-c2ccccc2)c2cc(-c3ccc(C(F)(F)F)nc3)ccc2[nH]1
inactive: [1] 103% | [2] 97.8% | [3] 102% | [4] 75.8% | [5] 99.9% | [6] 96.5% | [7] 93.1% | [8] 104% | [9] 46.5% | [10] 83.3% | [11] 93.2% | [12] 91.3% | [13] 106% | [14] 97.6% | [15] 108% | [16] 105% | [17] 111% | [18] 96% | [19] 95.7% | [20] 98.4%

Cc1c(Cl)cccc1C(=O)Nc1nc2c(s1)CN(C(=O)c1ccc(C(F)(F)F)cc1)CC2
inactive: [1] 49.9% | [2] 49.5% | [3] 30% | [4] 44.4% | [5] 64.5% | [6] 25.3% | [7] 22.7% | [9] 16.5% | [10] 21.8% | [11] 21.3% | [12] 10.6% | [13] 10.1% | [14] 57.5% | [15] 38.5% | [16] 36.4% | [17] 17.9% | [19] 26.8%
active: [8] -20.1% | [18] 0.113% | [20] 5.22%

CCN1C(=O)N(CC)C2C1NN=c1s/c(=C\c3cnc(C)n3C)c(=O)n12 (stereo not given)
active: [8] -9.65% | [9] 9.03% | [18] -17.6% | [19] -1.81%
inactive: [1] 39.2% | [2] 49.7% | [3] 33.4% | [4] 40.9% | [5] 51.5% | [6] 34.3% | [7] 26% | [10] 35% | [11] 25.3% | [12] 20.1% | [13] 14.8% | [14] 35.2% | [15] 52% | [16] 27.9% | [17] 35.1% | [20] 75.4%

CCn1c(-c2cc3c([nH]c4ccccc43)c(-c3cccc(O)c3)n2)n[nH]c1=S
active: [1] -22.2% | [5] 9.38% | [11] -3.76%
inactive: [2] 56.9% | [3] 63.6% | [4] 47.3% | [6] 61.1% | [7] 47.9% | [8] 35% | [9] 28% | [10] 25.6% | [12] 19.3% | [13] 40.8% | [14] 98.1% | [15] 54.8% | [16] 55.8% | [17] 53.7% | [18] 28.9% | [19] 28.1% | [20] 64.8%

CC1(C)OB(O)c2cc(-c3nc4ccc5[nH]ncc5c4c4c3CCCC4)ccc21
inactive: [1] 59.3% | [2] 71.8% | [3] 51.2% | [4] 34.4% | [5] 73.4% | [6] 21.1% | [7] 20.8% | [8] 21.9% | [9] 50.2% | [10] 30.7% | [11] 24.5% | [12] 28.1% | [13] 46.3% | [14] 105% | [15] 67.1% | [16] 33.1% | [17] 38.7% | [18] 94.6% | [19] 68.7% | [20] 61.8%

Cn1cc(-c2csc(-c3cn(CCCN4CCOCC4)c4ccccc34)n2)c2cccnc21
inactive: [1] 91.8% | [2] 86.7% | [3] 87.2% | [4] 71% | [5] 86.9% | [6] 93.7% | [7] 92% | [8] 55.2% | [9] 62% | [10] 59.7% | [11] 58.9% | [12] 59.5% | [13] 82.6% | [14] 84.7% | [15] 97.8% | [16] 102% | [17] 98.6% | [18] 96.3% | [19] 88% | [20] 91%

Cc1c2ccncc2c(C)c2c1c1cc(CO)ccc1n2C
inactive: [19] 24.3%
active: [1] -7.55% | [2] 1.54% | [3] 6.64% | [4] 3.77% | [5] -21.4% | [6] 0.85% | [7] 8.35% | [8] -81.7% | [9] 8.76% | [10] 6.68% | [11] -4.24% | [12] -17.1% | [13] 6.79% | [14] -15.8% | [15] -3.73% | [16] -2.65% | [17] -8.24% | [18] -24.2% | [20] 4.56%

CN(Cc1cnc2nc(N)nc(N)c2n1)c1ccc(C(=O)NC(CCC(=O)O)C(=O)O)cc1Br (stereo not given)
inactive: [1] 67.4% | [2] 67.6% | [3] 26% | [4] 38.8% | [5] 50.4% | [6] 15.8% | [7] 19% | [8] 76.4% | [9] 37.9% | [10] 30.5% | [11] 34.1% | [12] 54.3% | [13] 45.5% | [14] 27.7% | [15] 75% | [16] 45.3% | [17] 40.9% | [18] 53.8% | [19] 96.7% | [20] 38.4%

COc1ccc(-c2ccc(-c3ccc(C(=N)N)nc3)s2)cc1Cl
inactive: [1] 102% | [2] 56.4% | [5] 94.5% | [8] 88.2% | [16] 97.1% | [20] 37.7%
active: [3] -81.7% | [4] -94.8% | [6] -96.2% | [7] -90.2% | [9] -49% | [10] -49.3% | [11] -7.17% | [12] -45.4% | [13] -28.5% | [14] -37.6% | [15] -79.5% | [17] -87.8% | [18] -90.6% | [19] -48.3%

COc1ccc2nc(Cl)c(/C=C3\CC(c4ccccc4)=NN(c4ccccc4)C3=O)cc2c1
inactive: [1] 63.4% | [2] 67.7% | [3] 72.3% | [4] 61.7% | [5] 78.6% | [6] 18.4% | [7] 14.5% | [8] 46.9% | [9] 96.9% | [10] 79.8% | [11] 76.6% | [12] 97.3% | [13] 41.8% | [14] 93.5% | [15] 37.4% | [16] 46.5% | [17] 50.7% | [18] 74.4% | [19] 32.9% | [20] 60.2%

O=C(CCCCCCN1CC(=O)N2[C@H](c3ccc(Cl)cc3)c3[nH]c4ccccc4c3C[C@@H]2C1=O)NO
inactive: [1] 66.1% | [2] 65.7% | [3] 63.1% | [4] 57.9% | [5] 55.8% | [6] 84.4% | [7] 65.2% | [8] 78.9% | [9] 25.7% | [11] 21.6% | [12] 24.5% | [13] 51.8% | [14] 59.5% | [15] 74.3% | [16] 62.9% | [17] 33.5% | [18] 56.5% | [19] 63.7% | [20] 90.2%
active: [10] 4.87%

CCO/C=N/C1=C(C#N)C(c2ccc(F)cc2)c2sc3c(F)cccc3c2O1 (stereo not given)
inactive: [2] 66.5% | [3] 49.7% | [4] 54.2% | [5] 64.4% | [6] 54% | [7] 25.2% | [8] 40.8% | [9] 22.9% | [10] 51.5% | [11] 31.8% | [12] 41.9% | [13] 51.5% | [14] 83.4% | [15] 67.8% | [16] 46.9% | [17] 50.3% | [19] 24.4% | [20] 25.6%
active: [1] 2.27% | [18] 8.43%
